Hits are enriched below; roughly 7.3% of the tested compounds scored in any of these assays.
ELG1 genotox = induces genotoxicity in HEK293T cells with luciferase-tagged ELG1. HEK293T ELG1-luciferase reporter, luminescence, 16 h. Potency, µM (top dose mostly 46 µM), inactives show at the top dose activity change, positive = activation, hits mostly activators. 1.3% of 330,000 active. AID 504466; further: % of control where 0% means no effect; nearly all actives have a fitted effect of over 60% in size
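ELG1-luciferase HEK293T cells, 2,000/well; compound pinned in; 16 hr, 37 °C, 5% CO2; ONE-Glo, 30 min RT; luminescence on CCD imager.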
Rab9 prom act = activates the Rab9 promoter | Huh7 Rab9 promoter-luciferase reporter, luminescence, 24 h | Potency, µM (doses to about 9.22 µM), inactives show top-dose activation, negative = inhibition, most hits filed as activators | 2.8% of 320,000 active; further: % of control where 0% means no effect; nearly all actives have a fitted effect of over 60% in size
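Stable Rab9-luc Huh7, 1500 cells/well, 2 h settle; cmpd in DMSO, 24 h, 37 °C/5% CO2; luciferase reagent 10 min RT; luminescence.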
NPC1 promoter act = activators of NPC1 promoter. Huh7 NPC1 promoter luciferase reporter, 24 h. Potency, µM (series often up to 9.22 µM), inactives show at the top dose activation, actives largely listed as activators. 2.4% of 320,000 active; further: % of control where 0% means no effect; nearly all actives have a fitted effect of over 60% in size
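Quantitative HTS used a cell-based reporter: Huh7 cells stably bearing the NPC1 promoter upstream of luciferase were treated with compounds for 24 h, and promoter activation was read as luminescence.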
SMN2 splice up = SMN2 splice variant enhancement; Potency, µM (top dose mostly 46.1 µM), for inactives: top-dose activity change, positive = activation, hits mostly activators; 2.8% of 210,000 active; HEK293 SMN2-luciferase splicing reporter, luminescence, 30-36 h; further: % of control where 0% means no effect; nearly all actives have a fitted effect of over 55% in size
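qHTS luciferase splicing reporter: luminescence rises when SMN2 exon 7 is included in transfected HEK293 cells. Compound exposure lasted 30-36 h at 37C, with 4.5 mM final sodium butyrate as control, followed by a ONE-Glo read.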
KinaseGlo FLuc = Kinase-Glo luciferase inhibition (counter-screen); 0.28% of 200,000 active; Potency, µM (series often up to 38.3 µM), without a hit: top-dose activity change, negative = inhibition, actives largely listed as inhibitors; Kinase-Glo luciferase, ATP luminescence, 8 min; further: on the % scale 0 is the no-effect control and ±100 the full control effect; nearly all actives have a fitted effect of over 60% in size
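Inhibition of Kinase-Glo luciferase light generation was assessed at 10 uM ATP in pH 7.2 imidazole buffer, with luminescence measured after eight minutes at ambient temperature.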
FLuc counter = inhibits or activates purified firefly luciferase, miR-21 counter-screen; 6.9% of 360,000 active; purified FLuc, Km substrates, luminescence inhibition; Potency, µM (highest dose often 57.5 µM), without a hit: top-dose activity change, negative = inhibition, actives largely listed as inhibitors;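 further: plate controls were vehicle for no effect and reference inhibitor for full effect; nearly all actives have a fitted effect of over 55% in size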
Target sequence (P08659 whole entry, looked up): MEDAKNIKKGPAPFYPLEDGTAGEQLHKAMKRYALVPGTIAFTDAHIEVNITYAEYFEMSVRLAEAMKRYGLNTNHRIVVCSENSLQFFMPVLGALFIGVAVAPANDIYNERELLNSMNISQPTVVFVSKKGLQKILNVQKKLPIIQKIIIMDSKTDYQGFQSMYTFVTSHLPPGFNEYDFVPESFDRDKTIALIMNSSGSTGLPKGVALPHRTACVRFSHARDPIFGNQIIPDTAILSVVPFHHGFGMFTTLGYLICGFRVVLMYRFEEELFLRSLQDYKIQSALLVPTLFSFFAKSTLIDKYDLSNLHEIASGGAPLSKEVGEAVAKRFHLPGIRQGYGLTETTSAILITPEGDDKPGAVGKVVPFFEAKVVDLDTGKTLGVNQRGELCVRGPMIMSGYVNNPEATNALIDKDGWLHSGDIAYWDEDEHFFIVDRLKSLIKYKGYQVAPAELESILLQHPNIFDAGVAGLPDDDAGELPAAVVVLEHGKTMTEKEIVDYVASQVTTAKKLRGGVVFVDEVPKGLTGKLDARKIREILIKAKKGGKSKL
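Purified P. pyralis luciferase (10nM final) with 10uM D-luciferin and 10uM ATP (Km levels) in 50mM Tris acetate pH 7.5, 10mM Mg acetate, 0.01% Tween-20, 0.05% BSA; qHTS 6-point titration, ~60 µM downward; luminescence read.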
* hit, by the source's call; ? = inconclusive; nt = not tested or not shown; [ ] = dose if it differs, or a comment. The call rests on the fitted dose curve; in most records, active means well fitted curve in the direction sought with a large enough effect; inconclusive means small, poorly fitted or top-dose-only effect, or another doubt; inactive means no such curve, though single readings can be large; an effect the other way counts as inactive or inconclusive. Potency means the concentration at half of the fitted maximal effect.

SMILES | ELG1 genotox | Rab9 prom act | NPC1 promoter act | SMN2 splice up | KinaseGlo FLuc | FLuc counter
CCOC(=O)c1c(C)[nH]c(C)c1S(=O)(=O)NCC(=O)Nc1cccc(Cl)c1 | nt | nt | nt | nt | nt | 0%
COc1ccc(Cl)cc1NC(=O)CSC1=Nc2ccccc2C2=NC(CC(=O)NC3CCCCC3)C(=O)N12 (centres undefined) | nt | nt | nt | -9% | nt | -3%
CO/N=C/C(C#N)=C/c1ccc(OC)cc1 | ? | ? | 21% | nt | -3% | ?
COc1ccc(-c2csc(C3=C(O)CN(Cc4ccc(Cl)cc4)C3=N)n2)cc1OC | 12% | -5% | -1% | -20% | 0% | -19%
O=C(CCS(=O)(=O)c1ccccc1)Nc1nc2cc3c(cc2s1)OCO3 | 10% | 19% | 22% | nt | nt | 13µM*
COc1ccc(NC(=O)c2cc3c(CO)cnc(C)c3oc2=Nc2cc(OC)cc(OC)c2)cc1 | -11% | -4% | 0% | nt | nt | -3%
O=C(O)Cc1sc(Nc2ccccc2)nc1-c1ccc(Cl)cc1 | ? | -1% | -13% | 11% | 1% | ?
COc1cccc(-c2nc3ccc(C(=O)NC(C)Cc4cccnc4)cc3o2)c1 (centres undefined) | ? | 2.8µM* | 2.2µM* | nt | nt | 9.5µM*
O=C(Nc1cc(-c2ccccc2)cs1)c1ccco1 | 16µM* | 3.5µM* | ? | nt | nt | 7.6µM*
Cc1nc2ccccc2c(=O)n1/N=C/c1cccs1 | 1% | ? | 12% | 8% | -1% | -17%
CC(C)CNc1nc(Oc2ccc(OCC(N)=O)nn2)nc(N2CCOCC2)n1 | nt | nt | nt | 5% | nt | -5%
Cc1ccc(NC(=O)CCC(=O)N/N=C/c2ccc(O)cc2)cc1 | 2% | 2% | -1% | nt | nt | -15%
COc1ccc([C@@H]2[C@@H]3C(=O)N(C(C)(C)C)C(=O)[C@@H]3[C@]3(CC(C)C)C(=O)N(c4cccc(F)c4)C(=O)N23)cc1 | 0% | -3% | 0% | nt | nt | 1%
Cc1csc(NC(=O)c2ccc3c(c2)OCO3)n1 | ? | 18% | ? | nt | nt | 3.4µM*
Cc1ccc(/C=C2\SC(=S)N(CCCC(=O)Nc3ccc(O)cc3)C2=O)cc1 | 2% | -28% | -26% | nt | nt | ?
Cc1ccc(C(=O)/C=C/c2c[nH]c3ccccc23)cc1 | ? | 3.5µM* | 4µM* | ? | -5% | 5.4µM*
O=C(O)CCCN1C(=O)/C(=C/c2ccc(-c3nc4ccccc4s3)o2)SC1=S | 14% | -1% | 10% | 18µM* | 1% | -6%
O=Cc1ccc(OC(=O)/C=C/c2ccccc2)cc1 | 1% | 5% | -1% | nt | nt | 19µM*
COc1cc(/C=N/Nc2nc(Nc3ccccc3)nc(N3CCCCC3)n2)ccc1OCC(=O)O | -2% | 17% | 12% | 15% | 0% | 0.95µM*
Brc1ccc(C2=Nn3c(nnc3-c3n[nH]c4c3CCC4)SC2)cc1 | ? | -11% | -27% | 22µM* | 1% | 3%[2.3 µM]
O=C(O)CCC(=O)c1ccc2sc3ccccc3c2c1 | nt | nt | nt | 5%[9.22 µM] | -3%[7.66 µM] | nt
O=C(O)Cc1ccc(NC(=O)c2ccc(NC(=O)C3CC3)cc2)cc1 | 0% | 19% | -2% | nt | nt | 17µM*
CC1(C)CC(=O)c2cnc(N3CCN(c4ccccc4)CC3)nc2C1 | -6% | -8% | -4% | -55% | -1% | -13%
COc1ccc(C(=O)Nc2cccc(-c3cn4ccsc4n3)c2)cc1OC | nt | nt | nt | nt | nt | 3.4µM*
Nc1c(N)c2ccccc2oc1=O | 5% | 1% | 8% | 3% | 4% | -13%
SMILES | ELG1 genotox | Rab9 prom act | NPC1 promoter act | SMN2 splice up | KinaseGlo FLuc | FLuc counter
CCOC(=O)Cc1csc(NC(=O)c2ccoc2C)n1 | 15µM* | 28% | 18% | 26% | ? | ?
S=c1[nH]cc(Cc2ccccc2)s1 | 1% | -5% | 1% | -4% | -1% | -11%
O=C(NC(=S)NC1CCS(=O)(=O)C1)c1ccccc1 (centres undefined) | 8% | 2% | -6% | nt | nt | 4%
CC(=O)Nc1ccc(NC(=O)C/C(C)=N/NC(N)=S)cc1 | -5% | -3% | -5% | 9% | 2% | -3%
COc1ccc(NC(=S)Nc2cc(S(=O)(=O)N3CCCCC3)ccc2OC)cc1 | 1% | -1% | 2% | 8% | -1% | 0%
Cc1nc2sc(C(c3ccc(Cl)cc3)N3CCN(c4ccccc4F)CC3)c(O)n2n1 (centres undefined) | 0% | -2% | 0% | 8% | -5% | 1%
Oc1nc(Nc2ccc(F)cc2)sc1/C=C1\C=Nc2ccccc21 | -1% | 17% | 14% | nt | nt | ?
Cc1ccc(N=C/C(C(=O)C(F)(F)F)=C(\O)c2cccs2)cc1 | ? | 1.8µM* | 1.8µM* | ? | -2% | 13µM*
O=C(O)COc1ccc(S(=O)(=O)NCCc2ccccc2)cc1 | -7% | -5% | -2% | 15% | -2% | 0%
Cc1ccc(C(=O)O/N=C(\N)c2ccccn2)c(C)c1 | -17% | ? | 0.032µM* | nt | nt | 0.021µM*
COc1ccc(C2=NN3C(C2)c2ccccc2OC32C(=O)N(C)c3ccccc32)cc1 (centres undefined) | 15µM* | 4% | 3% | 4% | 2% | 11µM*
Cc1cccc2c1cnn2C(=O)Nc1ccccc1Cl | ? | ? | ? | nt | nt | 1.7µM*
O=C(N/N=C\c1c(O)ccc2ccccc12)c1ccc(O)cc1 | 23% | 3% | -41% | nt | nt | 12µM*
CCOC(=O)c1c(-c2ccccc2)nc2cc(C)ccn12 | 13% | ? | ? | 25% | -6% | 11µM*
O=C(CNc1ccc2c(c1)OCO2)N/N=C\c1ccccc1Cl | 0% | -5% | 0% | 1% | -1% | ?
CCC(NC(=O)c1cc(COc2ccc(F)cc2Cl)on1)c1ccncc1 (centres undefined) | 0% | -4% | -1% | nt | nt | 21µM*
O=C(Nc1ccc2c(c1)OCO2)N1CCOCC1 | 25% | 19% | 4% | nt | -2% | -13%
O=C(CSc1nc(O)c(C/C=C/c2ccccc2)c(=O)[nH]1)Nc1cccc(F)c1 | nt | nt | nt | -8% | nt | 11µM*
O=C(OCC(=O)N1CCCC1)c1ccc(Cl)c([N+](=O)[O-])c1 | 2% | 5% | 2% | nt | nt | 2%
O=C(O)c1ccc(/C=C/C(=O)c2ccc3c(c2)OCCCO3)cc1 | ? | ? | ? | nt | nt | 0.076µM*
O=C(Nc1cc(NC(=O)c2ccccc2F)ccc1Cl)c1ccccc1 | -6% | 9% | 4% | nt | nt | 15µM*
Cc1ccc(-c2nn3c(C)nnc3c3ccccc23)cc1S(=O)(=O)NCc1ccco1 | ? | 14% | 0% | 13µM* | 3% | 17%
COC(=O)c1ccc(COc2ccccc2/C=N/NC(=O)c2cccnc2)cc1 | 6% | 0% | -3% | -5% | -2% | 21µM*
Oc1cc(-c2ccc(N3CCCCC3)nc2)cc2cccnc12 | 18µM* | 4% | 10% | nt | nt | ?
Cc1ccc(C(=O)CCC2CCCCC2=O)cc1 (centres undefined) | 21µM* | ? | ? | -7% | -2% | 13µM*
Cc1ccc(NC(=S)NCc2ccccc2)c(C)c1 | 5% | 0% | -2% | nt | nt | 2%
